DUSP3 inh: inhibitors of human VHR1 phosphatase (DUSP3). recombinant VHR phosphatase, pNPP absorbance. inhibition, % at 13.3 µM. actives 0.52% (n = 290,000). AID 1654; in the data active = inhibition above about 50%
CCHF vOTU inh: blocks the CCHF virus ovarian tumor domain protease | AID 651958 | actives 0.55% (n = 370,000) | CCHFV vOTU protease, Pep-AMC fluorescence | inhibition, % at 11.5 µM; in the data active = inhibition above about 30%; note: 0% = vehicle wells with enzyme and 100% = no enzyme wells
TcdB GH inh: TcdB glycohydrolase inhibition; AID 652162; inhibition, % at 9.99 µM; actives 0.24% (n = 350,000); TcdB glycohydrolase enzymatic assay, plate reader; P18177; in the data active = inhibition above about 10%
BH1578 lux ind: induces V. cholerae light production without autoinducers | V. cholerae BH1578 lux reporter, luminescence, 6 h | activation, % at 18.7 µM | actives 0.16% (n = 350,000); in the data active = activation mostly above about 9.7%, no sharp cut-off
PrPC TRFRET: reduces human prion protein on the cell surface | P04156 | cell surface PrPC, TR-FRET read-out | inhibition, % at 13.8 µM | actives 0.43% (n = 370,000); in the data active = inhibition above about 24%; note: 0% = median of the test wells and 100% = reference compound wells
PriA SSB inh: K. pneumoniae PriA-SSBct interaction inhibition | AlphaScreen SSBct-PriA binding, biotinylated peptide | inhibition, % at 33 µM | actives 0.6% (n = 430,000) | AID 1272365; in the data active = inhibition mostly above about 37%, no sharp cut-off; inactive = mostly below about 20%;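 note: plate controls were negative control peptide for no effect and reference peptide for full effect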
PrPC TRFRET cf: cell surface PrPC inhibition, TR-FRET confirmation | shares compounds with PrPC TRFRET | cell surface PrPC level | inhibition, % at 13.8 µM | actives 65% (n = 1,500); in the data active = inhibition above about 25%
LD9 cytotox: LD9 cell cytotoxicity, PrPc inhibitor counter-screen; shares compounds with PrPC TRFRET; LD9 cells cytotoxicity, luminescence viability; inhibition, % at 13.8 µM; actives 29% (n = 1,500); AID 743201; in the data active = inhibition above about 9.5%
The depositor's hits bear a star; i = inactive; . = not tested or not shown. Compounds with a hit are over-represented: about 1.5% of the library has one in this group of screens.

SMILES	DUSP3 inh	CCHF vOTU inh	TcdB GH inh	BH1578 lux ind	PrPC TRFRET	PriA SSB inh	PrPC TRFRET cf	LD9 cytotox
CCCCC(=O)N(C)c1c(CC)nc2c(OCC3CCCCC3)cccn12	.	21	-11	-1	31*	.	18	-9
CC(=O)N1CCC(C(=O)NC2CCCc3c2cnn3-c2cc(F)cc(F)c2)CC1 (centres undefined)	9	-5	-2	i	85*	-18	0	-6
O=C(Nc1ccn2nccc2c1)c1cc(Cl)sc1Cl	.	.	.	.	.	-12	.	.
CN1CCN(C2CCN(Cc3ccc(O)c4ncccc34)CC2)CC1	.	10	0	0	34*	56*	2	-6
CCOC(=O)c1c(NC(=O)c2cccc(C(F)(F)F)c2)sc2c1CCN(C)C2	.	.	.	.	.	-18	.	.
O=C(c1cc(-c2ccco2)on1)N(CCn1cccn1)c1nc2c(C(F)(F)F)cccc2s1	.	.	.	.	.	-16	.	.
CS(=O)(=O)Nc1cccc(C2=NN(c3nc(-c4ccccc4)c4cc(Cl)ccc4n3)C(c3ccco3)C2)c1 (centres undefined)	.	.	.	.	.	-4	.	.
N=C1C(c2ccccc2)=C(O)CN1c1ccccc1	22	2	1	i	29*	-6	8	-1
O=C(CCc1ccccc1F)NCC1CCN(C(=O)c2cccnc2)CC1	.	.	.	.	.	2	.	.
O=C(Nc1ccc(Cn2cccn2)cc1)c1ccc(COc2cccc(Br)c2)cc1	-35	13	.	i	28*	-26	26*	2
Cc1ccc(C(=O)Nc2ccc(-c3ccc4nnc(-c5ccncc5)n4n3)cc2)cc1C	.	.	.	.	.	0	.	.
O=c1c2cc3c(cc2nc2sc(Nc4ccc(Br)cc4)nn12)OCO3	.	.	.	.	.	-6	.	.
COc1ccccc1NC(=O)CSc1nncn1-c1cccnc1	9	-14	1	-1	8	3	.	.
Cc1ccccc1N=Nc1ccc(NC(=O)c2sc3ccccc3c2Cl)c(C)c1	.	.	.	.	.	-2	.	.
COc1ccc(N2CCN(CC(N)=O)CC2)cc1	.	.	.	.	.	23	.	.
COc1ccc(NC(=O)CCSc2ccc3ccccc3n2)cc1	5	2	.	-1	56*	-8	75*	-2
COc1cc(C(=O)NNC(=O)c2cc(-c3ccccc3)n[nH]2)cc(OC)c1C	.	16	-5	i	26*	4	9	-4
Cc1nc(SCCOc2ccc(F)cc2)c2ccccc2n1	15	-8	0	i	-2	-17	.	.
Cc1nc(SCC(=O)NNC(=O)c2ccc(F)cc2)c2ccccc2n1	.	-1	6	-1	82*	3	100*	-6
Cc1ccc(S(=O)(=O)c2cnc(SCC(=O)Nc3ccccc3C(F)(F)F)nc2N)cc1C	.	.	.	.	.	-14	.	.
COC(=O)c1sc2ccccc2c1NC(=O)c1ccc(S(=O)(=O)N2CC3(C)CC2CC(C)(C)C3)cc1 (centres undefined)	.	.	.	.	.	-21	.	.
CCN(CC)C(=O)CSc1nc(O)c(Cc2ccccc2)c(=O)n1-c1ccccc1	20	12	.	i	60*	-15	53*	-7
Cc1c(CC(=O)O)c(=O)oc2c(C)c3occ(-c4ccccc4)c3cc12	24	9	1	-1	28*	-5	19	-2
Cc1ccc(Nc2nc(NCc3ccco3)c3ccccc3n2)cc1	41	21	0	-1	35*	4	43*	24*
C/C(N)=C(/C#N)C(=O)CSc1nc2ccccc2c(=O)n1Cc1ccc(C)cc1	8	9	0	-1	27*	2	7	-2
SMILES	DUSP3 inh	CCHF vOTU inh	TcdB GH inh	BH1578 lux ind	PrPC TRFRET	PriA SSB inh	PrPC TRFRET cf	LD9 cytotox
COC(=O)c1ccccc1C(=O)N1CCN(c2nc3ccc(OC(F)(F)F)cc3s2)CC1	.	.	.	.	.	3	.	.
N#CCSc1nc2c(-c3ccccc3)c[nH]c2c(=O)n1Cc1ccccc1	.	.	.	.	.	8	.	.
CC(Sc1ncnc2ccccc12)C(=O)Nc1ccc2c(c1)OCCO2 (centres undefined)	21	-9	.	0	43*	-7	28*	4
CS(=O)(=O)N(CC(=O)N1CCN(Cc2ccccc2)CC1)c1ccccc1Br	15	12	1	i	1	-8	.	.
O=C(CSc1ccc2nnc(-c3ccccn3)n2n1)Nc1ccccc1	37	-3	0	0	-3	-10	.	.
COC(=O)c1ccc(C2C(=C(O)c3cccc(OC)c3)C(=O)C(=O)N2CCCN2CCOCC2)cc1 (centres undefined)	.	.	.	.	.	-4	.	.
C=C1C(C)C2C(Cc3ccccc3)NC(=O)C23OC(=O)/C=C/C(O)CCCC(C)C/C=C/C3C1O (centres undefined)	.	-5	1	i	26*	-7	17	14*
C=Cc1cc2c(cc1O)CCC1C2CCC2(C)C(O)CCC12 (centres undefined)	.	-5	-1	.	29*	-11	11	-4
COc1cccc(N2CCN(c3nc(-c4ccccc4C)cc(=O)[nH]3)CC2)c1	-1	-3	0	i	31*	21	33*	14*
Cc1csc(NC(=O)c2ccccc2[N+](=O)[O-])n1	-31	-4	.	0	-3	-4	.	.
Cn1c(N2CCC(C(N)=O)CC2)nc2c1c(=O)n(Cc1ccc(Br)cc1)c(=O)n2C	.	-1	.	0	26*	-13	29*	2
O=C1CN(/N=C/c2ccc([N+](=O)[O-])o2)C(=O)N1	-3	29	-2	0	-51	.	.	.
COc1cccc(NC(=O)CCC2CCN(C(=O)C3CC=CCC3)CC2)c1 (centres undefined)	16	-10	0	0	29*	-8	8	-3
Cc1nc2ccccc2nc1SCC(=O)N1CCC(C)CC1	11	16	.	0	55*	4	50*	5
C=CCN=C1NC(c2ccccc2)C(C(=O)OC)=C(C)N1Cc1cccc(C(F)(F)F)c1 (centres undefined)	.	-2	2	.	-18	.	.	.
COc1cc(CNc2ccc3[nH]c(=O)[nH]c3c2)ccc1OCc1ccc(F)cc1	12	-1	1	-2	8	19	.	.
C[C@@H]1C[C@@H]([C@H](O)CC2CC(=O)NC(=O)C2)C(=O)[C@@H](C)C1	.	0	0	0	82*	2	86*	33*
Cc1nonc1NC(=O)CSc1nc(C2CCCCC2)nc2ccccc12	2	3	.	0	50*	-13	53*	-12
CC(=O)Nc1ccc(NC(=O)c2ccc(=O)n(C)n2)cc1	.	.	.	.	.	-3	.	.
